Screening data: PubChem, Buhrlage Lab, Dana-Farber Cancer Institute and Novartis Institutes for BioMedical Research (Cambridge, Mass)
Shown are actives, neighbours in structure and some others; about 13% of the full set was active somewhere.
USP30 block: inhibitors of human USP30 deubiquitinase; purified USP30, Ub-rhodamine cleavage fluorescence; 47,000 tested, 5.3% active; inhibition, % at 25 µM; Q70CQ3; AID 1645860
USP10 inh: human USP10 deubiquitinase inhibition; Q14694; purified USP10, Ub-rhodamine fluorescence, 60 min; inhibition, % at 20 µM; 47,000 tested, 1.1% active
USP8 inh: blocks human USP8 ubiquitin-rhodamine cleavage; P40818; purified USP8, Ub-rhodamine cleavage fluorescence, 30 min; inhibition, % at 20 µM; 47,000 tested, 4.2% active; AID 1645853
USP17 inh: human USP17-like deubiquitinase inhibition; purified USP17, Ub-rhodamine cleavage fluorescence, 3 h; inhibition, % at 50 µM; 47,000 tested, 6.5% active; A8MUK1
USP28 block: inhibitors of human USP28 deubiquitinase. inhibition, % at 25 µM. Q96RU2. purified USP28, Ub-rhodamine cleavage fluorescence, 30 min. 47,000 tested, 3% active
* hit, by the source's call. Rule as the data show it: active = inhibition above about 30%; inactive = the rest.

For O=C(NCc1ccc2c(c1)OCO2)c1[nH]nc2c1COc1ccccc1-2 the results were USP30 block 39*, USP10 inh 29, USP8 inh 54*, USP17 inh 60* and USP28 block 31*.
Cc1cccc(CCNC(=O)CCc2nnc3n(CCc4ccccc4)c(=O)c4ccccc4n23)c1 was read as USP30 block 39*, USP10 inh 5, USP8 inh 3, USP17 inh 22 and USP28 block 2.
`O=C(Nc1ccc2c(c1)OCCCO2)c1cc(=O)[nH]c2ccccc12` gave USP10 inh 3, USP8 inh 1 and USP17 inh 46*.
`CCOc1ccc(C(=O)Cn2c(=O)n(CC3CCCO3)c(=O)c3cc(OC)c(OC)cc32)cc1Cl` (stereo unspecified) gave USP30 block 13, USP10 inh -4, USP8 inh -1, USP17 inh 71* and USP28 block 6.
`CCc1cc2cc3c(cc2nc1SCC(=O)N1CC(=O)Nc2ccccc21)OCO3` gave USP30 block -18, USP10 inh -5, USP8 inh 9, USP17 inh 35* and USP28 block 8.
COc1ccc2[nH]c3c(c2c1)CCN1C(=O)N([C@@H](C)C(=O)N2CCC[C@H]2C(=O)O)C(=O)[C@]31C was read as USP30 block -22, USP10 inh -7, USP8 inh -17, USP17 inh -6 and USP28 block -20.
COC(=O)c1cc2occc2n1CC(=O)Nc1ccc(C)c(F)c1 was read as USP30 block -111, USP10 inh -5, USP8 inh 11, USP17 inh 15 and USP28 block -12.
CCC(CO)NC(=O)c1nc2c(s1)CCCN2C(=O)C1CC1 (stereo unspecified) was read as USP30 block -3, USP10 inh -2, USP8 inh 8, USP17 inh 5 and USP28 block -5.
Screening O=C(Nc1ccc(Br)cc1F)c1cc(S(=O)(=O)NCCc2ccccc2)ccc1F returned USP30 block 36*, USP10 inh 8, USP8 inh 0, USP17 inh 5 and USP28 block 3.
O=C(CCCCCn1c(=O)c2sccc2n(CC(=O)c2ccc(F)cc2)c1=O)NCc1ccccc1Cl was read as USP30 block 39*, USP10 inh 15, USP8 inh 45*, USP17 inh 19 and USP28 block 16.
For CC1(C(=O)NC2CCCC2)Cn2c(ccc2-c2ccco2)C(=O)N1Cc1ccccc1 (stereo unspecified) the results were USP30 block -234, USP10 inh -6, USP8 inh 57*, USP17 inh 30 and USP28 block -10.
`O=C(CN(C(=O)c1ccc(-c2ccccc2)[nH]1)c1ccc(Cl)cc1)NC1CCCC1` gave USP30 block -24, USP10 inh -1, USP8 inh -2, USP17 inh 0 and USP28 block -19.
For COc1ccc(Cl)cc1NC(=O)CN1C(=O)CC(c2ccccc2)S(=O)(=O)c2ccccc21 (stereo unspecified) the results were USP30 block 11, USP10 inh -1, USP8 inh 14, USP17 inh 12 and USP28 block 12.
Cc1cc(-c2ncc[nH]2)nc(C2CCCN2C(=O)Cc2cccnc2)n1 (stereo unspecified) was read as USP30 block 2, USP10 inh 0, USP8 inh -40, USP17 inh -1 and USP28 block 3.
Screening O=C(CCc1nnc2n(Cc3ccc(Cl)cc3)c(=O)c3ccccc3n12)N1CCN(c2ccccn2)CC1 returned USP30 block 83*, USP10 inh 6, USP8 inh 5, USP17 inh 52* and USP28 block 62*.
`Cc1c(C(=O)Nc2ccccn2)oc2c(Cl)cccc12` gave USP30 block 48*, USP10 inh 0, USP8 inh 0, USP17 inh 33* and USP28 block 23.
For O=C(COc1ccc2c(c1)CCC2)Nc1ccc2c(c1)CCC2 the results were USP30 block 17, USP10 inh 14, USP8 inh 7, USP17 inh 59* and USP28 block 13.
`CCOc1ccc2c(c1)c(=O)c(C(=O)c1ccccc1)cn2CC(=O)Nc1ccc2c(c1)OCCO2` gave USP30 block 69*, USP10 inh 53*, USP8 inh 95*, USP17 inh 0 and USP28 block 15.
Screening O=C(CCC1CCCC1)N1CCN(C(=O)c2cc(-c3cccnc3)n[nH]2)CC1 returned USP30 block -18, USP10 inh 7, USP8 inh 3, USP17 inh 7 and USP28 block -20.
For O=S(=O)(Nc1cc(S(=O)(=O)N2CCCCC2)ccc1O)c1ccc2c(c1)OCCCO2 the results were USP30 block 0, USP10 inh 7, USP8 inh 83*, USP17 inh 34* and USP28 block 11.
Screening COc1cccc(CNC(=O)Cc2cccc3ccccc23)c1 returned USP30 block -55, USP10 inh -3, USP8 inh 14, USP17 inh 7 and USP28 block 0.
`CCOC(=O)c1ccc(N2C(=O)C=C(N3CCN(CCO)CC3)C2=O)cc1` gave USP30 block -48, USP10 inh -6, USP8 inh 25 and USP28 block -16.
`O=C(NCCN1CCOCC1)c1[nH]nc2c1CCc1ccccc1-2` gave USP30 block -1, USP10 inh 1, USP8 inh -3, USP17 inh -3 and USP28 block 17.
For COc1cccc(CN2CCn3nc(-c4ccccc4OC)cc3C2)c1 the results were USP30 block -1, USP10 inh 4, USP8 inh 8, USP17 inh 14 and USP28 block 11.
Cc1nn(-c2ccccc2)c2[nH]c(=O)c(CNCC3CCCO3)cc12 (stereo unspecified) was read as USP30 block -18, USP10 inh 3, USP8 inh 2, USP17 inh 9 and USP28 block -4.
`O=C1NC2(CCCc3ccccc32)C(=O)N1Cc1ncc(-c2ccccc2)o1` (stereo unspecified) gave USP30 block -28, USP10 inh 0, USP8 inh 0, USP17 inh -12 and USP28 block 7.
COc1ccc(CN(CC(=O)NC2CCCCC2)C(=O)CCC(=O)Nc2ccccn2)cc1 was read as USP30 block 48*, USP10 inh 2, USP8 inh 0, USP17 inh 4 and USP28 block 0.
`Cc1ccccc1[C@H]1C[C@@H](O)[C@@H](O)[C@@H]1NC(=O)COc1ccccc1` gave USP30 block 39*, USP10 inh 0, USP8 inh 23, USP17 inh 21 and USP28 block 15.
O=c1[nH]c(-c2cccnc2)nc2c1CCN(Cc1[nH]c3ccccc3c1Cl)C2 was read as USP30 block -18, USP10 inh 0, USP8 inh 37*, USP17 inh 21 and USP28 block -13.
